LmPK inh: inhibitors of Leishmania mexicana pyruvate kinase | Q27686 | purified LmPK, Kinase-Glo ATP luminescence, 1 h | Potency, µM (titrated, usually from 57.5 µM), inactives show at the top dose activity change, negative = inhibition, most hits filed as inhibitors | hit rate 0.37% among 290,000; also: potency is read from the fitted curve at half-maximal effect; % is scaled to controls: 0 for no effect and ±100 for the full control effect
Target sequence (Q27686 whole entry, looked up): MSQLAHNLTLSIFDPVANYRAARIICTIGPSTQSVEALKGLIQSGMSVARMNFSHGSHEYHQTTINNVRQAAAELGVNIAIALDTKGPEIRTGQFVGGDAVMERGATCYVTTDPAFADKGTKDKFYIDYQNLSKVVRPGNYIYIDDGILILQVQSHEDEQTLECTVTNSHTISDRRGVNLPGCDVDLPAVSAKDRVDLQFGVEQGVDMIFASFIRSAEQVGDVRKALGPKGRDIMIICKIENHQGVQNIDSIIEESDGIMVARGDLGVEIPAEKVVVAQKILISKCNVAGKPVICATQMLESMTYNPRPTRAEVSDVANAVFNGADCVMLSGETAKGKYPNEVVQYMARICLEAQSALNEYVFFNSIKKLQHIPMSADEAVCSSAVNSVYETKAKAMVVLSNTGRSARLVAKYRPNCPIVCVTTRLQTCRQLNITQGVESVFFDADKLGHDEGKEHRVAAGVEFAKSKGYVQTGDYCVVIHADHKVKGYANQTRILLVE
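In 50 mM imidazole pH 7.2 with 7 mM MgCl2, LmPK (0.1 nM) turned over PEP (0.5 mM) and ADP (0.1 mM) for 1 h at room temperature. Luciferase read-out of ATP.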
TbPYK inhibitor: T. brucei pyruvate kinase inhibition; Potency, µM (highest dose often 76.8 µM), for inactives: at the highest dose activity, negative = inhibition, most hits filed as inhibitors; AID 624173; hit rate 0.12% among 410,000; Q57TT1; TbPYK enzyme, Kinase-Glo Plus ATP luminescence, 45 min; also: potency is read from the fitted curve at half-maximal effect; % is scaled to controls: 0 for no effect and ±100 for the full control effect; nearly all actives have a fitted effect of over 50% in size
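Readout: single end-point luminescence (Kinase-Glo Plus, 10 min). Reaction conditions were TbPYK/substrate plus 130 uM ADP, 45 min at RT, pH 7.2 TEA buffer. No-enzyme wells served as controls, and data were normalized before concentration-response fitting.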
Shiga inhibitor: inhibitors of Shiga toxin in Vero cells; inhibition, % at 38.7 µM; hit rate 9.2% among 290,000; Vero cells, Shiga toxin protein synthesis inhibition reporter; AID 2315; in the data active = inhibition mostly above about 28%, no sharp cut-off; inactive = mostly below about 43%; also: 0% is about no effect
FBPA Giardia inh: inhibitors of Giardia lamblia fructose-1,6-bisphosphate aldolase; A8B2U2; purified Giardia FBPA; Potency, µM (doses to about 59.6 µM), for inactives: at the highest dose activity, negative = inhibition, usual class: inhibitors; hit rate 0.71% among 290,000; also: potency is read from the fitted curve at half-maximal effect; % is scaled to controls: 0 for no effect and ±100 for the full control effect; nearly all actives have a fitted effect of over 55% in size
Target sequence (A8B2U2 whole entry, looked up): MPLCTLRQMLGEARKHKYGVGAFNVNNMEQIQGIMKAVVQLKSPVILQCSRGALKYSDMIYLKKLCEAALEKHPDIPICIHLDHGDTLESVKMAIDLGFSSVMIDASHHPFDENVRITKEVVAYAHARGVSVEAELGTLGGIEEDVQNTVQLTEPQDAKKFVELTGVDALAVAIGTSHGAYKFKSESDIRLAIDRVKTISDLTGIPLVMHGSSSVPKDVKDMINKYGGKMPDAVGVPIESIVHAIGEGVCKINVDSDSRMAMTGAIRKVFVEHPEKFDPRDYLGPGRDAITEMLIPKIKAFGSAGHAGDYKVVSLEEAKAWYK
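40 nM FBPA preincubated 10 min at RT with compound (up to 57.5 uM final), then substrate plus GAPDH/TPI/NAD/arsenate coupling and diaphorase/resazurin added. Fluorescence read after 20 min at RT, 525/598 nm.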
CHX counter: affects cycloheximide protein synthesis inhibition readout, counter-screen | cell reporter, cycloheximide protein synthesis inhibition counterscreen | hit rate 12% among 300,000 | max response, %; in the data active = max response mostly above about 13%, no sharp cut-off; inactive = mostly below about 14%; also: read at 38.3 µM for the half of the compounds with a filed dose; 0% is about no effect
RE007 growth inh: less growth of the S. pombe RE007 Vpr strain; Potency, µM (top dose mostly 92.2 µM), for the others: top-dose activity change, negative = less growth, actives largely listed as inhibitors; hit rate 0.21% among 360,000; AID 651644; S. pombe RE007 Vpr strain, BacTiter-Glo ATP luminescence, 24 h; active = well fitted falling curve with a large enough effect; inconclusive = small, poorly fitted or top-dose-only effect; inactive = no such curve, though single readings can be large or run the other way; also: potency is read from the fitted curve at half-maximal effect; % is scaled to controls: 0 for no effect and ±100 for the full control effect; nearly all actives have a fitted effect of over 50% in size
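Fission yeast strain RE007, carrying one chromosomally integrated HIV-1 vpr copy, was seeded at OD 0.01 in PMG+AL medium with 23 nL pinned compound. After 24 h at 30 °C and 99% humidity, viability was read by BacTiter-Glo luminescence.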
* hit, by the source's call; ? = inconclusive; nt = no result shown; + = active, no number; [ ] = another dose, or the depositor's remark. The entries come from a sample that favours hits as a whole. Unless noted, calls follow the shape of the dose curve; as a rule, active = well fitted curve in the direction sought with a large enough effect; inconclusive = small, poorly fitted or top-dose-only effect, or another doubt; inactive = no such curve, though single readings can be large; an effect the other way counts as inactive or inconclusive.

SMILES	LmPK inh	TbPYK inhibitor	Shiga inhibitor	FBPA Giardia inh	CHX counter	RE007 growth inh
Cc1ccc(/C=N/NC(=O)c2ccc(Br)o2)s1	-14.8%	-1.8%	81.7*	-6.9%	42.9*	30.7%
Nc1c(-c2ccccc2)sc2ccc3ccccc3[n+]12	-10.4%	-14.4%	21.7	nt	12.2*	?
CS(=O)(=O)c1ccc2nc(NC(=O)C3COc4ccccc4O3)sc2c1 (stereo not given)	-0.8%	-5.8%	38.5	-4.9%	24.8*	-15.4%
Cc1cc(C(=O)CSc2nc3ccc(Cl)cc3[nH]2)c(C)n1CC1CCCO1 (stereo not given)	6.5%	-9.9%	43.9	-9.2%	12.7	3.8%
CCOC(=O)CNC(=O)Cn1nc(N2CCN(c3ccccc3)CC2)ccc1=O	nt	1.4%	nt	nt	nt	nt
COc1ccc(NC(=O)C(=O)NCCO)cc1Cl	-2.0%	-0.5%	14.9	-2.0%	1.4	24.0%
Cc1ccc(Nc2ncc3c(n2)CC(C)CC3=O)c(C)c1 (stereo not given)	-2.1%	3.4%	96.9*	1.9%	39.0*	1.5%
CC(=O)Nc1ccc2sc(C)nc2c1	3.1%	-0.6%	-3.3	1.3%	-3.4	18.2%
O=C(Nc1ccc(Cl)cc1)N1CCC(CN2CCCCCC2)CC1	nt	0.3%	nt	nt	nt	nt
COc1cc(CN2CCCCC2C(=O)Nc2ccc(Oc3ccccc3)nc2)ccc1O (stereo not given)	2.7%	1.7%	81.4*	-10.2%	55.2*	-10.4%
COc1ccc(C)cc1-n1nnnc1SCC1CCCO1 (stereo not given)	4.6%	-13.1%	-3.4	12.0%	11.0	-5.0%
Cc1ccc(CN/C=C/C(=O)c2ccc(Br)cc2)cc1	-0.5%	-7.5%	60.3*	0.0%	36.6*	-15.0%
O=C(c1cc(-c2ccncc2)nc2ccc(Cl)cc12)N1CCN(C(=O)C2CCCO2)CC1 (stereo not given)	3.2%	-3.1%	-8.3	7.9%	-2.8	-4.4%
CC(Cc1ccco1)NC(=O)c1ccc(C(F)(F)F)cc1 (stereo not given)	-2.9%	0.1%	+	0.8%	43.4*	-10.8%
COc1ccc(NC(=O)c2[nH]ncc2[N+](=O)[O-])cc1	-6.7%	0.0%	63.5	-11.8%	25.6*	4.0%
CC1(C(=O)NCC2CC2)C=CC2(CCCCC2)N1C(=O)c1ccccc1 (stereo not given)	-0.1%	2.6%	48.6*	10.6%	66.5*	8.2%
S=C=Nc1ccc(N=C=S)cc1	nt	-2.8%	nt	nt	nt	nt
COc1ccc(-c2cc(C(=O)O)no2)cc1	3.2%	3.1%	1.2	-8.0%	4.0	?
CC(C)(C)S(=O)(=O)c1cnc2c(-c3ccc(Cl)cc3)cnn2c1N	-0.6%	3.8%	-6.4	?	-3.7	14.7%
O=c1[nH]c(-c2ccccn2)cc2ccccc12	-17.3%	-12.4%	52.0*	-1.5%	36.4*	?
CCCc1ccc(OCc2ccc(C(=O)OC)o2)c(OC)c1	-2.6%	6.5%	146.2*	-3.7%	76.3*	-2.9%
C=CCOc1ccc(C2C(C(=O)c3ccco3)=C(O)C(=O)N2CCCN(CC)CC)cc1 (stereo not given)	-6.2%	3.2%	30.5	-10.0%	9.5*	-29.0%
COc1ccc(CSc2nc3ncccc3[nH]2)cc1	nt	-3.8%	nt	nt	nt	nt
C=CCn1c(C)cc(C(=O)CSc2nnc(Cc3ccccc3)o2)c1C	-4.5%	-0.7%	52.6	-25.4%	30.9*	-2.8%
CCc1nn(CC(=O)NC(C)CCc2ccccc2)c(=O)c2cc3c(OC)cccc3n12 (stereo not given)	nt	-16.1%	nt	nt	nt	nt
SMILES	LmPK inh	TbPYK inhibitor	Shiga inhibitor	FBPA Giardia inh	CHX counter	RE007 growth inh
Cc1sc(NC(=O)c2ccc(Cl)s2)c(C(N)=O)c1C	1.6%	-8.4%	103.5*	14.1%	67.9*	-21.9%
Cc1nn(-c2ccc(C(=O)O)cc2)c(C)c1Oc1ccccc1O	5.3%	-8.5%	-6.4	9.8%	-1.9	-1.7%
CCOc1cc(C(=O)Nc2ccc(-c3nc4ccccc4s3)cc2Cl)cc(OCC)c1OCC	nt	3.0%	nt	nt	nt	nt
CCOC(=O)CCN1C(=O)[C@H]2[C@H]3[C@H](O)[C@H](O)C/C(=N/NC(=O)OCc4ccc(OC)cc4)[C@@H]3CC[C@@H]2C1=O	nt	nt	nt	3.0%[12.9 µM]	nt	nt
COc1ccc(OC)c(NC(=O)Cn2cnc3onc(-c4ccc(Cl)cc4)c3c2=O)c1	nt	-0.5%	nt	nt	nt	nt
COc1cc2c(cc1O)C(Cc1ccc(O)cc1)[N+](C)(C)CC2 (stereo not given)	nt	nt	nt	1.0%	nt	nt
COc1cccc2c(=O)n(CC(=O)NC3CCCC3)ccc12	-0.8%	-4.0%	48.6	-2.7%	24.1*	-10.9%
COC(=O)C1=C(c2ccccc2)c2ccccc2S(=O)(=O)N1CC(=O)Nc1ccccc1Cl	nt	0.5%	nt	nt	nt	nt
COc1cc(NC(=O)c2[nH]c(C)c(C(C)=O)c2C)cc(OC)c1OC	0.9%	-5.5%	-2.9	-2.2%	-2.7	-21.8%
Cc1ccc(C(=O)/C=C/NCc2ccc(F)cc2)cc1	-5.2%	-14.0%	93.3*	-1.2%	48.1*	?
Cn1c(SCC2CCCCC2)nnc1-c1ccncc1	-0.8%	6.0%	76.1	4.5%	16.3*	-17.2%
COc1ccc(-c2cc(C(=O)NCC3CCCO3)c3cc(C)ccc3n2)cc1 (stereo not given)	2.1%	5.4%	14.0	-3.4%	18.2*	-6.9%
COc1ccc(CC(=O)NCc2nc(-c3ccccc3)no2)cc1	4.8%	-16.0%	2.1	-0.6%	-0.8	-12.0%
CCN(CC)C(=O)C1CCCN(C(=O)c2oc3ccc(C)cc3c2C)C1 (stereo not given)	-1.8%	-3.9%	12.3	nt	14.1	20.3%
Cn1c(=O)cc(SCC(=O)NCc2ccc(F)cc2)c2cc(Cl)ccc21	nt	5.8%	nt	nt	nt	nt
COc1cc2cnc(-c3ccccc3)cc2cc1OC	nt	-2.1%	nt	nt	nt	?
C=CC[C@@H]1C=C[C@H](O/N=C(\C)CCN2CCCCc3nc(C)c(C)cc32)[C@H](CO)O1	nt	nt	nt	0.6%[12.9 µM]	nt	nt
CC(C)NC(=O)CSc1nc(-c2ccccc2)cs1	-2.8%	6.3%	88.7*	4.8%	25.9*	20.0%
COc1ccc(C(=O)Oc2c(Sc3ccc(C)cc3)c(C)nn2C(C)(C)C)c(OC)c1	nt	-7.5%	nt	nt	nt	nt
CN(C)c1oc(COc2ccc(F)cc2)nc1C#N	-0.9%	4.3%	-5.3	-4.0%	6.1	20.3%
CC(=O)Nc1ccc2ccccc2c1	-7.1%	3.7%	43.0	5.7%	29.2*	-8.3%
C=CCc1cccc(C=Nc2cccn3cc(-c4ccccc4)nc23)c1O	-24.5%	-5.8%	69.1*	-22.3%	31.8*	-14.0%
C=C(C)C1CC=C(C)/C(=N/NC(=O)COc2cccc(C)c2)C1 (stereo not given)	0.5%	-0.7%	41.1*	-0.5%	7.6	13.5%
